# Shown are actives, neighbours in structure and some others; about 0.59% of the full set was active somewhere.
# BCR signal inh = qHTS Assay to Find Inhibitors of Chronic Active B-Cell Receptor Signaling | ABC-DLBCL IkBa-CBG/CBR reporter, luminescence ratio, 4 h | Potency, µM (titrated, usually from 46.1 µM), actives largely listed as inhibitors | 340,000 tested, 0.05% active; active means well fitted inhibition curve with a large enough effect in the signal ratio, with a control signal flat, not every such curve was filed as active; inconclusive means small, poorly fitted or top-dose-only effect, or effect the other way, or a change in a side signal; the % refers to the signal ratio
#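 TMD8 ABC-DLBCL cells carrying doxycycline-inducible green luciferase fused to IkappaBalpha plus unfused red luciferase were exposed to compounds (up to 46 uM) for 4 hrs at 37C. Activity came from the overlap-corrected green/red luminescence ratio.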
# B2AR arrestin = qHTS assay of beta-arrestin-biased ligands of beta2-adrenergic receptor. Beta-2 adrenergic receptor (Homo sapiens), P07550. beta-arrestin recruitment to beta2AR, cell-based reporter. AID 492947, 2010. Potency, µM (titrated, usually from 46.1 µM), usual class: activators. 330,000 tested, 0.02% active; further: nearly all actives have a fitted effect of over 65% in size
# RXFP1 ag = qHTS Assay for Agonists of the Relaxin Receptor RXFP1; Relaxin receptor 1 (Homo sapiens), Q9HBX9; AID 2676, 2010; Potency, µM (top dose mostly 57.5 µM), actives largely listed as activators; HEK293T-RXFP1 cAMP TR-FRET, 30 min; response scale: percent of porcine relaxin response, buffer zero; 370,000 tested, 0.3% active; further: nearly all actives have a fitted effect of over 60% in size
# Target sequence (Q9HBX9 whole entry, looked up): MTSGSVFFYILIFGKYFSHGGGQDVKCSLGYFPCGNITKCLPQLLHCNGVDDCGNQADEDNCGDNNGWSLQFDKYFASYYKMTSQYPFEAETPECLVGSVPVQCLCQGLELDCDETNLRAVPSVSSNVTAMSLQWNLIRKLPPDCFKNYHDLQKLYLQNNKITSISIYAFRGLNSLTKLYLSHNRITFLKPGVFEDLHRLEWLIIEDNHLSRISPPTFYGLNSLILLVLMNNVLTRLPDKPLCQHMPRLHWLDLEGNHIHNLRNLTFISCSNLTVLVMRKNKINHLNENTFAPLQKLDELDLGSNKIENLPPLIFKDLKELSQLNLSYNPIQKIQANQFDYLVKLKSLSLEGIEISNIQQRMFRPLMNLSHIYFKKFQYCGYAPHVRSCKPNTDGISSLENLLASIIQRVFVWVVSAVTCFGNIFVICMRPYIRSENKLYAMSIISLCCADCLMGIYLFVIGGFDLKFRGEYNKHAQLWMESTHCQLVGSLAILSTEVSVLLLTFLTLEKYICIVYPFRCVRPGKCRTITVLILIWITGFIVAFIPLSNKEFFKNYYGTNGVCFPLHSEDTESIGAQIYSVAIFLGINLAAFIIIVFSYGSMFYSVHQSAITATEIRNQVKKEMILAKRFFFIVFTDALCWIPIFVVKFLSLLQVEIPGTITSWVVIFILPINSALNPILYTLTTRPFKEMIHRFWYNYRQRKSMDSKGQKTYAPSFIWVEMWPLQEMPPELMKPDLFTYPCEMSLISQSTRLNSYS
#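 HEK293 cells stably expressing RXFP1, treated 30 min at 37C with compounds plus PDE4 inhibitor Ro 20174; cAMP measured by HTRF TR-FRET. Normalized to buffer and 29 nM porcine relaxin; EC50 by Hill fit.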
# RXFP1 antag = qHTS Assay for Antagonists of the Relaxin Receptor RXFP1 | Relaxin receptor 1 (Homo sapiens), Q9HBX9 | HEK293-RXFP1, relaxin-stimulated cAMP HTRF, 30 min; hits give low values | activity change, negative = inhibition, % at 57.5 µM | 350,000 tested, 0.59% active | AID 1259400, 2018;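 active means activity change of -60% or lower, but not beyond a set lower limit; inconclusive means change between -60% and -40%, or beyond the set limit; inactive means change above -40%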
# A number is an active result; n = inactive; u = inconclusive; x = no result shown; ! = not confirmed by another sample; [ ] = dose if it differs, or a comment. Unless noted, the call rests on the fitted dose curve; in most records, active means well fitted activation curve with a large enough effect; inconclusive means small, poorly fitted or top-dose-only effect; inactive means flat fitted curve, though single readings scatter.
SMILES,BCR signal inh,B2AR arrestin,RXFP1 ag,RXFP1 antag
COc1cccc(NC(=O)C2CCCN2C(=O)Nc2ccccc2)c1 (stereo not given),n,n,n,n
CCCOc1ccc(-c2nonc2NC(=O)c2oc3ccc(Cl)cc3c2C)cc1OCCC,x,x,n,n
C=CCOc1c(Cl)cc(CNc2ccc(N(C)C)cc2)cc1OC,u,n,n,-102.9
Cc1oc2c(c1C(=O)c1ccccc1)C(=O)C(=O)c1ccccc1-2,u,n,n,-66
CCCc1ccc(OCc2ccc(C(=O)N3CCN(c4ccccn4)CC3)o2)c(OC)c1,u,n,n,-63
CCOC(=O)c1ccc(O)c(O)c1,x,x,x,n
CC/C(=N\NC(=O)c1nnn(-c2nonc2N)c1CN(C)c1ccccc1)c1ccccc1,n,n,n,-102.3
COc1cc(/C=C/c2ccc(O)cc2)cc(OC)c1,13µM,n,n,x
COc1ccc(Cl)cc1-c1n[nH]c(=S)o1,n,n,6.3µM,n
CCOc1ccccc1NC(=O)CSc1nc2cc(OC)c(OC)cc2c2nc(CCn3c(C)nc4ccccc43)nn12,x,x,n,n
c1ccc(CN2CCN(C(c3ccccc3)c3ccccc3)CC2)cc1,n,n,n,-103.9
Cc1cccc(N=Cc2cc(Br)cc(Cl)c2O)c1,n,n,n,-64
CCOC(=O)c1ccc(NC(=O)c2nc(S(=O)(=O)Cc3ccccc3)ncc2Cl)cc1,u,n,n,-61.8!
CC(C)Oc1ccc(C(CCN)C2CCCCC2)cc1 (stereo not given),n,n,n,-75.2
CSc1nnc(NC(=O)c2nc(S(=O)(=O)Cc3ccccc3)ncc2Cl)s1,u,n,n,-62.7
Cc1cccc(N2CCN(C(=O)C3CCN(c4nnc(-n5cccc5)s4)CC3)CC2C)c1 (stereo not given),n,n,n,-68
COc1ccc(C(=O)OC2=C(C(=O)c3ccccc3)N(C)S(=O)(=O)c3ccccc32)cc1OC,x,x,n,n
Cc1c(CN(C)C(=O)c2cc(-c3ccccc3)nc3ccc(Br)cc23)cnn1C,x,x,15.8µM,x
O=C(N/N=C/c1ccc(O)c(Br)c1)c1cc2c(ccc3ccccc32)o1,u,n,n,n
CC(C)(C)c1nnc(NS(=O)(=O)c2ccc(N)cc2)s1,x,x,x,n
Cc1ccc(C(=O)Nc2cccc(Oc3ccccc3)c2)o1,n,n,n,-72
Cc1cc(NC(=O)C(C)SCC(=O)Nc2cc(Cl)ccc2N2CCN(C)CC2)no1 (stereo not given),n,n,n,n
Cc1ccc(NC(=S)N/N=C2/CCCCc3ccccc32)cc1,n,n,n,-61.4
CCCCCCNC(=O)N[C@H](C(=O)NCCC[C@H]1CN2C(=NC[C@H]2C)N1CCC(c1ccccc1)c1ccccc1)C(C)O (stereo not given in full),18µM,n,n,x
COc1ccc(OC)c(NC(=O)c2nc(S(=O)(=O)Cc3ccc(F)cc3)ncc2Cl)c1,x,x,n,-107
SMILES,BCR signal inh,B2AR arrestin,RXFP1 ag,RXFP1 antag
Cc1cccc(Cn2cc(C(=O)c3ccccc3)c(=O)c3cc4c(cc32)OCO4)c1,x,x,n,n
Cc1ccc(CS(=O)(=O)c2ncc(Cl)c(C(=O)Nc3nc4ccc(C)cc4s3)n2)cc1,x,x,n,x
CCCOc1ccc(/C=C2\SC(=S)N(CC3CCCO3)C2=O)cc1 (stereo not given),n,n,n,n
Cn1c(=O)c2sccc2n2c(CCCC(=O)N3CCCCC3)nnc12,n,n,18µM,n
CC(C)CCn1c(SCc2ccc(F)cc2Cl)nc2ccsc2c1=O,n,x,n,n
COc1ccc(NC(=O)CSc2nnnn2C2CCCCC2)cc1,n,n,n,-78
COc1ccc(CNC(=O)CCCn2c(=S)[nH]c3cc4c(cc3c2=O)OCO4)cc1,n,n,u,u
O=C1/C(=C/c2ccc(O)cc2)SC(=S)N1CC1CCCO1 (stereo not given),u,n,n,-73
CCCCCC1CCC(c2n[nH]c(=S)n2C)CC1 (stereo not given),u,3.98µM,n,-64.4
Cc1nc(OCC(C)C)c2sc3nc4c(cc3c2n1)COC(C)(C)C4,n,n,n,-103
CC1=CC(C)(C)N2C(=O)C(=O)c3cc(OC(=O)c4ccco4)cc1c32,11.2µM,n,n,u
COc1ccc(C(CCNC(C)c2ccccc2)c2ccc(F)cc2)cc1 (stereo not given),u,n,n,-66
COc1ccc(NC(=O)CSc2nnnn2C2CCCC2)cc1,n,n,n,n
N#Cc1c(SCC(=O)Nc2nccs2)sc2c(O)cc(=O)[nH]c12,u,n,n,-87.0
Cc1ccc(SCc2nc(-c3ccc(C(=O)Nc4cc(C)ccc4C)cc3)oc2C)cc1,x,x,n,n
O=C(COC(=O)[C@@H]1CC(O)CN1S(=O)(=O)c1ccccc1[N+](=O)[O-])c1ccccc1 (stereo not given in full),n,n,n,n
Cc1cccc(NC(=S)N/N=C2/CCCCc3ccccc32)c1,u,n,n,n
COC(=O)C1=C(C)NC(C)=C(C(=O)OCCN(C)Cc2ccccc2)C1c1cccc([N+](=O)[O-])c1 (stereo not given),u,n,n,-76.0
O=c1cc(N2CCCCC2)c(-c2ccccc2)nn1Cc1ccccc1,n,n,n,-120
COC(=O)c1c(NC(NC(=O)C(C)C)C(Cl)(Cl)Cl)sc2c1CCC2 (stereo not given),u,n,n,-60
O=C(Nc1ccc(-c2nc3cc(Cl)ccc3c(=O)o2)cc1)c1ccco1,u,n,n,-66
Cc1cn(S(=O)(=O)c2ccc(Br)c3ccccc23)cn1,n,n,22µM,x
Cc1nc(N2CCOCC2)c2c(C(=O)N(C)Cc3ccccc3)c(C)oc2n1,x,x,n,n
Cn1c(N=Nc2ccc(N3CCOCC3)cc2)[n+](C)c2ccccc21,n,n,n,-107
CCCCCCCCOc1ccccc1C(=O)Nc1ccc(C(=O)OCC[N+](C)(CC)CC)cc1,x,x,x,n
SMILES,BCR signal inh,B2AR arrestin,RXFP1 ag,RXFP1 antag
COc1ccc(C(=O)Oc2ccc(Br)cc2C(=S)N2CCOCC2)cc1,n,n,n,-67
CCC(C(=O)O)c1ccc(N2Cc3ccccc3C2=O)cc1 (stereo not given),x,x,x,n
CCS(=O)(=O)c1nc(S(=O)(=O)c2ccc(C)cc2)c(N2CCN(C)CC2)s1,n,n,25.1µM,n
CCN1CCN(c2nc3c(C)cccn3c(=O)c2/C=C(\C#N)C(=O)NCCOC)CC1,n,n,25µM,n
CC(C)c1ccccc1NC(=O)c1ccccc1NC(=O)C1CCCCC1,u,n,n,n
COCCNC(=O)/C(C#N)=C/c1c(N2CCCCCC2)nc2c(C)cccn2c1=O,u,n,n,n
CC1(C)CC(NC(=O)COc2ccc3ccccc3c2)CC(C)(C)N1,n,n,n,n
O=C(CCN1C(=O)c2ccccc2S1(=O)=O)Nc1ccc(F)cc1F,n,n,n,n
Cc1ccc(-c2cn3nc(N4CCCC(C(=O)NCc5ccc(F)cc5)C4)sc3n2)cc1 (stereo not given),x,x,n,n
CCn1c(=O)sc2cc(NS(=O)(=O)c3ccc(F)c(C)c3)ccc21,x,x,n,n
Cc1cccc(C)c1NC(=O)CSc1nnc(-c2ccco2)c(-c2ccco2)n1,u,n,n,-67.8
O=C(CN(c1cccc(C(F)(F)F)c1)S(=O)(=O)c1ccc(Cl)c([N+](=O)[O-])c1)NCc1ccccc1,u,n,n,x
NC(=S)N/N=C/c1ccc(/C=N/NC(N)=S)cc1,n,n,n,n
CC(C)NCCCC1(C(N)=O)c2ccccc2-c2ccccc21,x,x,x,n
COc1cc(Cl)c(C)cc1NC(=O)CC1Oc2ccccc2NC1=O (stereo not given),x,x,n,n
Cc1cccc(NC(=O)c2cc(NC(=O)c3ccco3)ccc2Cl)n1,23.1µM,n,n,n
